This is an account of results in PubChem BioAssay (NCATS).

Records with an inconclusive call do not appear. Values without a mark were called inactive. The source made the active and inactive calls. Calls come from the whole dose curve; as a rule, active = well fitted curve in the direction sought with a large enough effect; inconclusive = small, poorly fitted or top-dose-only effect, or another doubt; inactive = no such curve, though single readings can be large; an effect the other way counts as inactive or inconclusive.

The target in test [1] is ATP-dependent 6-phosphofructokinase (Trypanosoma brucei brucei) (UniProt O15648). The test can be described thus: qHTS Assay to Find Inhibitors of T. brucei phosphofructokinase: hit validation (AID 492961).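 Note: luminescence reports ADP formed as PFK phosphorylates fructose-6-phosphate with ATP; % is set by controls: 0 for no effect and ±100 for the full control effect.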 The method, boiled down:
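In this biochemical qHTS validation, titrated compounds were tested against 1.25 nM PFK with 0.1 mM ATP and 0.5 mM F6P. Percent activity came from controls lacking or containing enzyme.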

The nature of test [2]: qHTS profiling for inhibitors of Plasmodium falciparum proliferation (AID 504749).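 For activity, negative = inhibition: 0% = DMSO vehicle and full inhibition = artemisinin control.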 For all read-outs here: nearly all actives have a fitted effect of over 60% in size. Note: potency is the fitted concentration of half-maximal effect. Particulars: P. falciparum in erythrocytes, SYBR Green DNA, 72 h; for activity, negative = inhibition: at 28.7 µM (top of the series). The method, boiled down:
(§1)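 Infected RBCs, 0.3% parasitemia/2.5% Hct final; cpd 72 h, 37 C, 5% CO2; lysis buffer with saponin/triton/SYBR Green I, o/n RT dark; FI 485/535; norm. to artemisinin (0.29 uM) and DMSO.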
(qHTS replaces the single test concentration by a dilution series.)

The next test concerns 3D7. Described as above. The settings on record: P. falciparum in erythrocytes, SYBR Green DNA, 72 h; series mostly up to 28.7 µM. The method, boiled down:
as §1

Another test deals with ATS189. The description is as above. Particulars: P. falciparum in erythrocytes, SYBR Green DNA, 72 h; series mostly up to 28.7 µM. The method, boiled down:
as §1

The subject of another test is CP185. The description is as above. Particulars: P. falciparum in erythrocytes, SYBR Green DNA, 72 h; series mostly up to 28.7 µM. The method, boiled down: as §1
The next test deals with CP191. The test is described as above. The settings on record: P. falciparum in erythrocytes, SYBR Green DNA, 72 h; series mostly up to 28.7 µM. The method, boiled down:
as §1

In the next test the test system is CP192. Described as above. The settings on record: P. falciparum in erythrocytes, SYBR Green DNA, 72 h; series mostly up to 28.7 µM. The method, boiled down: as §1
The next test deals with CP194. Described as above. The settings on record: P. falciparum in erythrocytes, SYBR Green DNA, 72 h; series mostly up to 28.7 µM. The method, boiled down:
as §1

Another test deals with CP211. The description is as above. Particulars: P. falciparum in erythrocytes, SYBR Green DNA, 72 h; series mostly up to 28.7 µM. The method, boiled down: as §1
Another test relates to CP217. The test is described as above. Particulars: P. falciparum in erythrocytes, SYBR Green DNA, 72 h; series mostly up to 28.7 µM. The method, boiled down: as §1
The next test relates to CP238. Described as above. Particulars: P. falciparum in erythrocytes, SYBR Green DNA, 72 h; series mostly up to 28.7 µM. The method, boiled down: as §1
The subject of a further test is CP252. The description is as above. Particulars: P. falciparum in erythrocytes, SYBR Green DNA, 72 h; series mostly up to 28.7 µM. The method, boiled down:
as §1

The next test relates to CP262. The test is described as above. Particulars: P. falciparum in erythrocytes, SYBR Green DNA, 72 h; series mostly up to 28.7 µM. The method, boiled down:
as §1

The next test deals with CP265. The description is as above. The settings on record: P. falciparum in erythrocytes, SYBR Green DNA, 72 h; series mostly up to 28.7 µM. The method, boiled down: as §1
The test system of another test is CP269. The test is described as above. The settings on record: P. falciparum in erythrocytes, SYBR Green DNA, 72 h; series mostly up to 28.7 µM. The method, boiled down: as §1
In a further test the test system is CP286. The description is as above. Particulars: P. falciparum in erythrocytes, SYBR Green DNA, 72 h; series mostly up to 28.7 µM. The method, boiled down:
as §1

A further test concerns CP329. The test is described as above. Particulars: P. falciparum in erythrocytes, SYBR Green DNA, 72 h; series mostly up to 28.7 µM. The method, boiled down: as §1
The test system of another test is Dd2. Described as above. The settings on record: P. falciparum in erythrocytes, SYBR Green DNA, 72 h; series mostly up to 28.7 µM. The method, boiled down:
as §1

For another test, the system named is ECU. The test is described as above. Particulars: P. falciparum in erythrocytes, SYBR Green DNA, 72 h; series mostly up to 28.7 µM. The method, boiled down: as §1
A further test concerns FAB9. Described as above. Particulars: P. falciparum in erythrocytes, SYBR Green DNA, 72 h; series mostly up to 28.7 µM. The method, boiled down: as §1

Chain of ATP-dependent 6-phosphofructokinase (Trypanosoma brucei brucei) (O15648 whole entry, looked up): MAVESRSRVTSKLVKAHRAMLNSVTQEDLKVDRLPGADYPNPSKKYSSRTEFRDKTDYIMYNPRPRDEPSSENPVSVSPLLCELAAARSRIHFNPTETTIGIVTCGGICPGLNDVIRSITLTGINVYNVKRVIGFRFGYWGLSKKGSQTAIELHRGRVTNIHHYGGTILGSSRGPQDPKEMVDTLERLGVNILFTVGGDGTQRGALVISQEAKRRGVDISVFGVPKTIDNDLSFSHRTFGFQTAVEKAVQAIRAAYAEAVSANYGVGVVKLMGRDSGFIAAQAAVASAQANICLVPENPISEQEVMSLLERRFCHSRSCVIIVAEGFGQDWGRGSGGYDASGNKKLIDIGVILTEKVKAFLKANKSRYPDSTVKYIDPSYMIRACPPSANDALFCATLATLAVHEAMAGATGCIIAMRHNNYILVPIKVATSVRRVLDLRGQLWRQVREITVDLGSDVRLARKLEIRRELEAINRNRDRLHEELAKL

`O=C(O)Cc1sc(-c2ccc(Cl)cc2)nc1-c1ccccc1`: the Potency result (in test [1]; in the test with 3D7; in the test on ATS189; in the test with CP185; in the test on CP191; in the test on CP192) was “inactive” each time. The Potency entry in the test on CP194, in the test on CP211, with CP217, in the test with CP238, in the test on CP252 and in the test with CP262 was “inactive” throughout. Besides, the Potency entry in the test with CP265, in the test with CP269, with CP286, in the test with CP329, with Dd2 and in the test on ECU was “inactive” each time. Besides, in the test with FAB9, the Potency result was “inactive”. The activity, negative = inhibition in test [2] (parasite line A) was 4.11%; in test [2] (parasite line B), -3.92%.

As for `CCC(C(=O)C(C)C(O)C(C)CCc1ccc(C)c(O)c1C(=O)O)C1OC(CC)(C2CC[C@@](O)(CC)C(C)O2)CC1C` (some centres undefined), the Potency entry in test [1] was “inactive”. Moreover, the Potency was 794 nM (active) in test [2] (parasite line A); 1120 nM (active) in test [2] (parasite line B); 447 nM (active) with 3D7; 1260 nM (active) in the test with ATS189; 1120 nM (active) in the test with CP185; 708 nM (active) in the test on CP191. The Potency with CP194 was 849 nM (active); in the test with CP211, 536 nM (active); in the test on CP217, 1000 nM (active); in the test with CP238, 1000 nM (active); in the test with CP252, 794 nM (active); in the test with CP262, 953 nM (active). For the same molecule, the Potency with CP265 was 891 nM (active); in the test on CP269 it was 757 nM (active); with CP286 it was 631 nM (active); in the test with CP329, 757 nM (active); in the test on Dd2 it was 794 nM (active); in the test on ECU, 708 nM (active). For the same molecule, in the test on FAB9, the Potency is 2000 nM (active).

For the molecule `COc1ccc2cc1Oc1cc3c(cc1OC)CC[N+](C)(C)C3Cc1ccc(cc1)Oc1c(OC)c(OC)cc3c1C(C2)[N+](C)(C)CC3` (centres undefined), the Potency entry (in test [1]; in the test on 3D7; in the test with ATS189; in the test with CP185; in the test on CP191; in the test on CP192) was “inactive” in each case. In addition, the Potency result in the test with CP194, in the test on CP211, in the test on CP217, with CP238, in the test on CP252 and in the test on CP262 was “inactive” in each case. The Potency result with CP265, in the test on CP269, with CP286, in the test with CP329, in the test on Dd2 and with ECU was “inactive” in each case. Besides, the Potency result in the test on FAB9 is “inactive”. In addition, the activity, negative = inhibition in [2] (parasite line A) is 13.3%; in test [2] (parasite line B), 0.155%.

On to `O=C(O)c1ccc(N[C@@H]2OC[C@@H](O)[C@@H](O)[C@@H]2O)cc1`, for which the Potency result (in test [1]; with 3D7; with ATS189; in the test on CP185; in the test on CP191; in the test with CP192) was “inactive” throughout. Besides, the Potency result in the test on CP194, with CP211, with CP217, in the test on CP238, in the test with CP252 and with CP262 was “inactive” throughout. The Potency entry in the test on CP265, in the test with CP269, with CP286, with CP329, with Dd2 and in the test on ECU was “inactive” in each case. Moreover, the Potency entry in the test with FAB9 is “inactive”. Besides, the activity, negative = inhibition in test [2] (parasite line A) is 8.43%; in test [2] (parasite line B) it was 9.05%.

For the molecule `CC[C@@]1(O)CC2CN(CCc3c([nH]c4ccccc34)[C@](C(=O)OC)(c3cc4c(cc3OC)N(C)C3[C@@](O)(C(=O)OC)C(OC(C)=O)[C@]5(CC)C=CCN6CC[C@@]43C65)C2)C1` (some centres undefined), the Potency entry in test [1] was “inactive”. Also, the Potency in test [2] (parasite line A) was 2510 nM (active); in [2] (parasite line B) it was 1120 nM (active); with 3D7 it was 2000 nM (active); in the test on ATS189, 3980 nM (active); with CP185 it was 2240 nM (active); with CP191 it was 2820 nM (active). The Potency in the test with CP192 is 3380 nM (active); with CP194, 3790 nM (active); with CP211, 2690 nM (active); with CP217, 3550 nM (active); in the test on CP238 it was 3160 nM (active); in the test with CP252 it was 3550 nM (active). The Potency in the test with CP262 is 1690 nM (active); in the test with CP265, 2240 nM (active); in the test on CP269, 3010 nM (active); in the test on CP286, 794 nM (active); with CP329, 3010 nM (active); in the test with Dd2, 355 nM (active). The Potency with ECU was 2510 nM (active).

Turning to `CO/N=C(/C(=O)N[C@@H]1C(=O)N2C(C(=O)O)=C(CSc3cnns3)CS[C@H]12)c1csc(N)n1`, the Potency result (in [1]; with 3D7; in the test on ATS189; in the test on CP185; in the test with CP191; in the test with CP192) was “inactive” throughout. Further, the Potency result with CP194, with CP211, in the test on CP217, with CP238, in the test on CP252 and in the test with CP262 was “inactive” throughout. The Potency result in the test on CP265, with CP269, with CP286, with CP329, with Dd2 and in the test with ECU was “inactive” each time. The Potency result with FAB9 was “inactive”. Further, the activity, negative = inhibition in [2] (parasite line A) was 8.36%; in [2] (parasite line B), 11.8%.
